Experimental data from PubChem BioAssay (NCI).
Where “and” joins values, the source holds several entries; their conditions need not be identical. Equal entries are not always repeated. Compounds without any hit were thinned out: in the full panel of roughly 83,000, 20% have a hit.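 Note: values are percent growth. 100 is the growth of untreated cells, values between 100 and 0 indicate rising inhibition; between -100 and 0 indicates cell death.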 Calls of active or inactive are those of the source. How the source made its calls: active means growth percent below 10; inactive means the rest.

The compounds below were run on MDA-MB-468 breast (assay: NCI-60 one-dose screen, 48 h (100 = growth as untreated, 0 = no growth, -100 = all killed)). Settings: 10 µM unless noted.

Q: `CC(=O)c1ccc(NC(=O)Nc2ccc(S(=O)(=O)Nc3ccc(Cl)nn3)cc2)cc1` was tested. Which growth did it give?
A: The growth was 107% (inactive).

Q: With `CCCCCCCCCCSc1ncnc2nc[nH]c12` as the compound, how does the growth read?
A: The growth was 8.95% (active).

Q: `Nc1c(C(=O)Nc2cccc3c2OCCO3)sc2nc3c(cc12)C(=O)CCC3` was tested. Which growth did it give?
A: The growth was 18.7% (inactive).

Q: `CN(C)C(=O)c1cc(-c2ccc3ncnc(NCc4ccccc4)c3c2)cnc1N` was tested. Which growth did it give?
A: Its growth is 71.9% (inactive).

Q: `FC(F)(F)c1cc(Nc2ccc3cc(OCCCN4CCOCC4)ccc3n2)ccc1Cl` was tested. Which growth did it give?
A: The growth was 31.1% (inactive).

Q: How did the growth turn out when `O=C(CNc1nnc(-c2ccc(Cl)cc2)o1)Nc1ccc(-c2nc3ccccc3s2)cc1` was run?
A: The growth was -10.2% (active).

Q: For `COC1=C(OC)C(=O)C(OC)=C(OC)C1=O`, which growth is on record?
A: The growth was 33.4% (inactive).

Q: How did the growth turn out when `CN1CCN(c2nc(-c3cccc4ccccc34)nc3sc4c(c23)CCCCCC4)CC1` was run?
A: Its growth is 77.3% (inactive).

Q: For `Fc1cc2[nH]ncc2c2c3c(c(-c4cn[nH]c4C(F)(F)F)nc12)C1CCC3C1` (stereo not given), which growth is on record?
A: The growth was 11.5% (inactive).

Q: `O=C1CN(CCN2CC(=O)N(Cc3ccccc3)C(=O)C2)CC(=O)N1Cc1ccccc1` was tested. Which growth did it give?
A: Its growth is 107% (inactive).

Q: Which growth does the source give for `CC(C)Sc1ncnc2nc[nH]c12` here?
A: Its growth is 109% (inactive).

Q: For `O=C(Nc1cccc(Cl)c1)Nc1nc2ccc([N+](=O)[O-])cc2o1`, which growth is on record?
A: Its growth is -4.51% (active).

Q: `N#Cc1c(-c2cccs2)cc(-c2cnccn2)nc1SCC(=O)N/N=C/c1ccncc1` was tested. Which growth did it give?
A: Its growth is 103% (inactive).

Q: Which growth does the source give for `O=C(Nc1ccncc1)C(=O)c1cn(S(=O)(=O)c2cccc3ccccc23)c2ccccc12` here?
A: Its growth is 19.5% (inactive).

Q: `Fc1cnccc1C1CC(c2ccc(N3CCNCC3)cc2)=NN1` (stereo not given) was tested. Which growth did it give?
A: Its growth is 114% (inactive).

Q: `CCOc1ccc(-c2cnnn2-c2nonc2-n2cccc2)cc1` was tested. Which growth did it give?
A: Its growth is 10.6% (inactive).

Q: For `COc1cc2c(=O)n(CCN(C)C)c3c4cc5c(cc4ccc3c2cc1OC)OCO5`, which growth is on record?
A: Its growth is -66.8% (active).

Q: Which growth does the source give for `CC1CCCC(=O)O1` (stereo not given) here?
A: The growth was 97.4% (inactive) and 97.3% (inactive).

Q: `CC1(C)[C@@H](O)CC[C@]2(C)[C@H]3CC[C@@H]4[C@H]5[C@H](C(=O)/C=C/c6ccc(C(F)(F)F)cc6)CC[C@]5(CO)CC[C@@]4(C)[C@]3(C)CC[C@@H]12` was tested. Which growth did it give?
A: Its growth is 61.9% (inactive).

Q: How did the growth turn out when `O=C(O)Cc1cccc(=O)c(O)c1C(=O)O` was run?
A: The growth was 105% (inactive).

Q: With `C=C1C(=O)O[C@@H]2C[C@@H](C)/C=C\C(=O)[C@](C)(OC(C)=O)C[C@H](OC(=O)/C(C)=C\C)[C@@H]12` as the compound, how does the growth read?
A: Its growth is -59.1% (active).

Q: `O=C(Cc1nc2ccc([N+](=O)[O-])cc2nc1CC(=O)c1cccnc1)c1cccnc1` was tested. Which growth did it give?
A: The growth was 75.7% (inactive).

Q: Which growth does the source give for `CCOC(=O)c1c(NC(=O)c2cccc(C(F)(F)F)c2)sc2c3c(ccc12)OCN(C)C3` here?
A: The growth was -67.2% (active).

Q: `Cc1ccc(S(=O)(=O)NNC(=O)/C(=C\c2ccc(Cl)cc2)c2nc3ccccc3s2)cc1` was tested. Which growth did it give?
A: The growth was 111% (inactive).

Q: With `CN(C)c1ccc(O)c2c1CC1CC3C(N(C)C)C(=O)C(C(N)=O)=C(O)C3(O)C(=O)C1=C2O` (stereo not given) as the compound, how does the growth read?
A: Its growth is 36.7% (inactive).

Q: How did the growth turn out when `COc1cccc(NC(=O)c2cccc(C3CCc4c(cc(OC)c(OC)c4OC)O3)c2)c1` (stereo not given) was run?
A: Its growth is 71.5% (inactive).

Q: `CC(C)OC(=O)Nc1ccc(-c2nc(-c3cccc(OCCN4CCOCC4)c3)c(-c3ccnc(Br)c3)[nH]2)cc1` was tested. Which growth did it give?
A: The growth was -1.08% (active).

Q: `CCCCc1nc(Cl)c(CO)n1Cc1ccc(-c2ccccc2-c2nn[nH]n2)cc1` was tested. Which growth did it give?
A: Its growth is 96.4% (inactive).

Q: Which growth does the source give for `CCCCCCC(=O)Nc1ncc(Cc2ccc(C)cc2)s1` here?
A: Its growth is 28.4% (inactive).

Q: How did the growth turn out when `Nc1ccn(C2OC(CO)C(O)C2O)c(=O)n1` (stereo not given) was run?
A: The growth was 76% (inactive) and 106% (inactive) and 118% (inactive).

Q: Which growth does the source give for `CC(C)(C)OC(=O)N1CCc2c(sc3ncnc(N/N=C/c4ccc(Br)cc4)c23)C1` here?
A: The growth was 24.9% (inactive).

Q: How did the growth turn out when `COc1ccc(C(=O)/C=C/c2cc3c(c(OC)c2)OCC(=O)N3)cc1` was run?
A: Its growth is 42.3% (inactive).

Q: For `N#Cc1ccc(O)c(C2=NCC(Cc3ccccc3)O2)c1` (stereo not given), which growth is on record?
A: Its growth is 33.5% (inactive).

Q: How did the growth turn out when `CN(C)S(=O)(=O)c1ccc(-c2nc(C(Cl)Cl)nc3cc(-c4ccc(F)cc4)nn23)cc1` was run?
A: The growth was -46.2% (active).

Q: Which growth does the source give for `COc1cc(OC)c(C2SCC(=O)N2Nc2ncnc3ccccc23)cc1OC` (stereo not given) here?
A: The growth was 111% (inactive).

Q: For `CCCCCCCCCCC(C)Br` (stereo not given), which growth is on record?
A: Its growth is 111% (inactive).

Q: How did the growth turn out when `COc1cc(C2c3cc4c(cc3C(OC(=O)C[n+]3ccccc3)C3COC(=O)C23)OCO4)cc(OC)c1OC` (stereo not given) was run?
A: The growth was 5.13% (active).

Q: `COc1cc(CNC(=O)CCCC/C=C/C(C)C)ccc1OCc1nnc(Nc2ccccc2F)o1` was tested. Which growth did it give?
A: The growth was 58.9% (inactive).

Q: With `COC(=O)c1nc(-c2ccccc2)oc1S(=O)(=O)N1CCCC(C)C1` (stereo not given) as the compound, how does the growth read?
A: The growth was 29.2% (inactive).

Q: For `O=C(/C=C/c1cccc(O)c1)c1cccc(-n2cc(-c3ccc4ccccc4c3)[nH]c2=O)c1`, which growth is on record?
A: The growth was -79.7% (active).
